S-ASM inh – inhibitors of human secretory acid sphingomyelinase; 340,000 compounds, 0.006% hits; Potency, µM (top dose mostly 57.5 µM), most hits filed as inhibitors; placental ASM, HMU-PC fluorogenic substrate, 60 min; AID 504937
Target sequence (P17405 47-631 limits assumed): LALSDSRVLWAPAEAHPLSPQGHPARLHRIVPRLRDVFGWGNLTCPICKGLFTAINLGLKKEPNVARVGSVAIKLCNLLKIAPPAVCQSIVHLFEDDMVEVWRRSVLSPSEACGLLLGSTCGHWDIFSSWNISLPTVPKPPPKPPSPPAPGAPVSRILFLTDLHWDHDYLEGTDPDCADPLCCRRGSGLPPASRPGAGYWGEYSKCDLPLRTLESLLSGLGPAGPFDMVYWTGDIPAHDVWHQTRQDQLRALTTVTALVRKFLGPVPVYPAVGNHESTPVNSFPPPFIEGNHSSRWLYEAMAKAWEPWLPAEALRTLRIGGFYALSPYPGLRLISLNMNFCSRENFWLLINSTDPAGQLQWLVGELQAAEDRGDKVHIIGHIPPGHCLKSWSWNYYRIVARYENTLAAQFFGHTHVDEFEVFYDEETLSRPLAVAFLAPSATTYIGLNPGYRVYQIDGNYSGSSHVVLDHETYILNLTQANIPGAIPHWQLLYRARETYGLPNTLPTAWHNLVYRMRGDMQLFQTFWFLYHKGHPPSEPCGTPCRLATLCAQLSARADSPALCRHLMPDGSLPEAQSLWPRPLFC
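Fluorescence read-out (Ex 386 nm, Em 447 nm) after stopping the reaction at pH 10. Enzyme: ASM from human placenta; substrate HMU-PC0, 9 uM final; 60 min, 37 °C. Compound preincubation 10 min, ambient temperature.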
PKM2 act – PKM2 (human) enzyme activation; P14618; purified PKM2, Kinase-Glo ATP luminescence, activation; response scale: 0% is enzyme alone, no compound; Potency, µM (titrated, usually from 57.5 µM), most hits filed as activators; 260,000 compounds, 0.34% hits; AID 1631; note: nearly all actives have a fitted effect of over 55% in size
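hPK-M2, >95% pure; 0.1 mM ADP / 0.5 mM PEP final; imidazole pH7.2 buffer w/ 7 mM MgCl2, 50 mM KCl; 1 h RT; Kinase-Glo lum. Intermediate enzyme activity for dual inhibitor/activator qHTS.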
IL2 activator – IL-2 activation | 360,000 compounds, 0.065% hits | IL-2 activation reporter assay, cell-based qHTS; stimulated with anti-CD3/CD4/CD28 beads; in transgenic mouse T cells | activation, % (series mostly up to about 46 µM); in the data active = activation above about 50%; inconclusive = mostly about 30% to 49%
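Unstimulated transgenic mouse T cells preincubated 60 min with compound, then stimulated with anti-CD3/anti-CD4-coated beads plus anti-CD28 for 18 h at 37 degrees C. IL-2 response read as EGFP and DsRed fluorescence by plate cytometry.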
A number is an active result; i = inactive; ? = inconclusive; nt = not tested or not shown; [ ] = another dose, or the depositor's remark. In the library only some 0.33% were active in any assay of this set; here they are far more common. Unless noted, calls come from the whole dose curve; as a rule, active = well fitted curve in the direction sought with a large enough effect; inconclusive = small, poorly fitted or top-dose-only effect, or another doubt; inactive = no such curve, though single readings can be large; an effect the other way counts as inactive or inconclusive.

SMILES | S-ASM inh | PKM2 act | IL2 activator
COC(=O)c1c(NC(=O)CC2Nc3cc(C)c(C)cc3NC2=O)sc(C)c1C (centres undefined) | i | i | 61.7
Cc1ccc(S(=O)(=O)N2CCN(C(=O)c3c(C)nn(-c4ccccc4)c3Cl)CC2)cc1 | i | i | i
Cc1nn(C)c(Sc2ccccc2N)c1[N+](=O)[O-] | i | 11µM | i
N#Cc1ccc(NCCc2ccccn2)c([N+](=O)[O-])c1 | i | 14.1µM | i
CNC(=O)C1CC(=O)N(c2ccc(F)c(Cl)c2)C1 (centres undefined) | i | i | i
COC(=O)c1ccccc1NS(=O)(=O)c1ccc2c(c1)oc(=O)n2C | i | i | i
Nc1c(C(=O)N/N=C/c2cccnc2)oc2nc(-c3ccco3)cc(-c3ccco3)c12 | i | i | i
CCOc1ccc(NC(=O)C(CC(=O)O)Cc2ccccc2)cc1 (centres undefined) | i | i | i
O=c1c(/C=N/Nc2ccccc2)c(Sc2nnnn2-c2ccccc2)nc2ccccn12 | i | i | 90
Cc1cc(-c2nnc(SCC(=O)Nc3ccccn3)o2)no1 | i | i | i
CCOC(=O)N1CCC(NC(=O)C(CC(C)C)NC(=O)C2CCCCC2)CC1 (centres undefined) | i | i | i
C/C(N)=C(/C#N)C(=O)CSc1ccc2c(c1)OCCO2 | i | 14.1µM | i
Nc1ncc(Br)cc1Br | i | i | i
COc1cccc(NC(=O)Cc2ccccc2)c1 | i | i | i
Cn1c(SCCCC(=O)c2ccc(F)cc2)nnc1-c1ccncc1 | i | i | i
CC(=O)Nc1sc(N/N=C/c2ccccc2F)nc1-c1ccc(C)cc1 | i | 10µM | i
Cc1cc2c(cc1S(=O)(=O)N(C)c1ccccc1)n(C)c(=O)n2C | i | 13µM | i
CC1(C)CC(=O)C(C(c2ccc(F)cc2)C2C(=O)CC(C)(C)CC2=O)C(=O)C1 | i | i | i
Cc1ccc(Oc2ccc(S(=O)(=O)NCC(C)(C)N3CCOCC3)cc2)cc1 | i | i | i
CN1CCN(C(=O)N2CCNC2=O)CC1 | i | i | i
N=c1c(C(=O)NCc2ccc3c(c2)OCO3)cc2c(=O)n3ccccc3nc2n1Cc1cccnc1 | i | ? | i
CCCn1cc(CN2CCC(Oc3ccc(C(=O)N4CCCC4)cc3)CC2)c(C)n1 | i | nt | i
COCCN(C(=O)CSc1nnc(-c2ccc(C(C)(C)C)cc2)n1N)c1c(N)n(CC(C)C)c(=O)[nH]c1=O | i | nt | i
CCc1ccc(NC(=O)c2ccc(F)c(S(=O)(=O)NCC3COc4ccccc4O3)c2)cc1 (centres undefined) | i | i | i
COc1ccc(-n2c(=O)/c(=C\c3cccs3)s/c2=C(/C#N)C(=O)NCCN2CCOCC2)cc1 | i | i | 137
SMILES | S-ASM inh | PKM2 act | IL2 activator
O=c1c2c([nH]n1-c1ccccc1)CCSC2 | i | nt | i
Cc1sc2ncn(Cc3ccccc3F)c(=O)c2c1C | i | i | i
COc1ccc(CCC(=O)N2CCN(S(=O)(=O)c3ccc(OC)c([N+](=O)[O-])c3)CC2)cc1 | nt | nt | i
COc1ccc(Nc2ccc(S(=O)(=O)N3CCCCCC3)cc2[N+](=O)[O-])cc1 | i | i | i
O=C(OCCOc1cccc(Cl)c1)c1ccc2ncsc2c1 | i | 15.8µM | i
COc1cc(S(=O)(=O)Nc2ccc(C)cc2)ccc1N=Cc1c(C)c(C#N)c(=O)n(C)c1O | i | i | 448
Cc1nc(-c2cn[nH]c2)c2cc(C)oc2n1 | i | i | i
O=c1[nH]c(SCc2ccc(Cl)cc2)nc2ccccc12 | i | i | i
Cc1cc(=O)[nH]c(SCc2cn3ccccc3n2)n1 | i | 14µM | i
COC(=O)c1c(C(=O)OC)c2ccccn2c1C(=O)c1ccc([N+](=O)[O-])cc1 | i | nt | i
O=S(=O)(Nc1ccc(S(=O)(=O)Nc2ccccc2)cc1)c1ccccc1 | i | ? | i
Cc1cc(-c2nnc(SCC(=O)Nc3nccs3)o2)no1 | i | 15.8µM | i
COc1cc2c3nnc(-c4ccccc4)c-3cn(Cc3ccccc3F)c2cc1OC | i | i | 176
O=C(O)c1cc(=O)n(Cc2ccccc2)c(=O)[nH]1 | i | nt | i
COc1cccc(NS(=O)(=O)c2cc3[nH]c(=O)c(=O)[nH]c3cc2C)c1 | i | nt | i
CCCCc1c(C)c(C#N)c2[nH]c3ccccc3n2c1=O | i | i | i
Cc1ccc2cc(CN(Cc3ccco3)C(=O)NCc3ccccc3)c(=O)[nH]c2c1C | i | i | i
Cn1c(CSCc2ccc(Cl)cc2Cl)n[nH]c1=S | i | 28µM | i
COc1ccccc1S(=O)(=O)Nc1ccc(-c2nnc3n2CCCCC3)cc1 | i | 20µM | i
O=C1CC(Cc2ccccc2)C(=O)N1Cc1ccco1 (centres undefined) | i | 28.2µM | i
Cc1c2cnn(CC(=O)Nc3c(F)c(F)cc(F)c3F)c(=O)c2c(C)n1Cc1ccccc1F | i | i | i
O=C(Nc1ccccc1)NN1CC(=O)N(c2ccc(Cl)cc2)CC1=O | i | i | i
O=S(=O)(Nc1ccc(-n2cccc2)cc1)c1ccccc1 | i | 16µM | i
O=C(c1cc(-c2ccccn2)nc2ccc(Br)cc12)N1CCN(S(=O)(=O)c2ccccc2)CC1 | i | 25µM | i
Clc1ccccc1OCCn1cnc2ccccc21 | i | i | i
SMILES | S-ASM inh | PKM2 act | IL2 activator
CN1/C(=C\C=C(/C#N)C(=O)Nc2ccc(Cl)cc2)C(C)(C)c2ccccc21 | i | i | i
CC(C)NC(=O)NC(=O)CSc1ncc(C(F)(F)F)cc1Cl | i | 14µM | i
CCOC(=O)CC(=O)CSc1nc2ccc(C)cc2cc1C#N | i | i | i
CSc1ncccc1C(=O)NCC(=O)Nc1ccc(F)c(F)c1 | i | i | i
COc1cc(OC)cc(-c2nnc(Nc3nc4c(F)cccc4s3)o2)c1 | i | 7.1µM | i
COc1cc2c3nnc(-c4ccc(F)cc4)c-3cn(Cc3ccccc3F)c2cc1OC | i | i | 87
Cc1cc(=O)oc2cc(NS(=O)(=O)c3ccc(F)cc3)ccc12 | i | ? | i
O=[N+]([O-])c1nn(-c2ccccc2)n(O)c1=NC1CCN(Cc2ccccc2)CC1 | i | i | i
CCOC(=O)C1=C(C)N(CCCCCC(=O)O)C(=O)NC1c1ccc([N+](=O)[O-])cc1 (centres undefined) | i | i | i
c1ccc(-c2nn3c(Cn4nnc5ccccc54)nnc3s2)cc1 | i | i | i
COc1ccc(CNC(=O)c2cc3c(=O)n4ccccc4nc3n(Cc3cccnc3)c2=N)cc1 | i | i | 95
O=C(CCc1nc2ccccc2c(=O)[nH]1)Nc1nnc(SCc2ccccc2F)s1 | i | nt | i
CCn1cc(C(=O)NCc2ccco2)c2cc(OC)c(OC)cc2c1=O | i | i | i
CCc1nc(NCCc2ccccn2)c2nnn(Cc3ccccc3F)c2n1 | i | 25µM | i
COc1ccc(N2CCN(C(c3cc(OC)ccc3OC)c3nnnn3Cc3ccco3)CC2)cc1 (centres undefined) | i | i | i
Cn1c(C(C#N)/C(=N\S(=O)(=O)c2cccs2)c2ccccc2)nc2ccccc21 (centres undefined) | i | i | i
CCOC(=O)N/N=C\c1sccc1C | i | i | i
Cn1c(=O)n(C)c2cc(NS(=O)(=O)c3ccccc3)ccc21 | i | i | i
